As a reminder, the inhibition is the change of the read-out against control, counted positive when it falls.

The campaign covered roughly 110,000 compounds. About 80 (0.07%) were called active. This is one part of a sample in which actives are shown more often than they occur.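 The calls were made as follows: active = inhibition above the mean of the plate negative controls plus 5 SD (cut at about 13% in these data); inactive = the rest.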

The results in this text go back to PubChem BioAssay AID1029 (Sanford-Burnham Center for Chemical Genomics, 2008).

This experiment can be described thus: inhibitors of macrophage phagocytosis, primary screen, imaging, J774A.1 cells, IgG beads (AID 1029).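 Also: phagocytic index as fraction of beads internalized from green versus red external bead signal; plate controls were DMSO negative control for no effect and cytochalasin-D positive control for full effect.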 The conditions noted are these: J774A.1 macrophage IgG-bead phagocytosis, at 5 µM, active compounds read high.
Regarding `CCOC(=O)C(O)(c1ccc(N)c(OC)c1)C(F)(F)F` (centres undefined), the inhibition is -1.1% (inactive).
In the case of `CCOC(=O)C(O)(c1ccc(NC(=O)c2ccco2)c(OC)c1)C(F)(F)F` (centres undefined), the inhibition is 2.8% (inactive).
The value for `CN(C)C(=O)Oc1ccc(OCc2cccc[n+]2C)cc1` was -2.17% (inactive); that for `O=c1[nH]c(=S)n(C2CC2)c(O)c1/C=N/N1CCOCC1` was -3.16% (inactive).
